Experimental data from PubChem BioAssay (NCI).
The panel holds about 83,000 compounds, 20% with a hit somewhere; the sample as a whole holds those more often.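 In brief: 96-well plates, 48 h treatment, single concentration, percent growth endpoint.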 The source made the active and inactive calls. Rule for the calls: active = growth percent below 10; inactive = the rest.

Tests used:
Assay in all cases: NCI-60 one-dose screen, 48 h (100 = growth as untreated, 0 = no growth, -100 = all killed)
Settings in all cases: 10 µM unless noted
DU-145 prostate = tested on: DU-145 prostate
K-562 leukemia = tested on: K-562 leukemia
MALME-3M melanoma = tested on: MALME-3M melanoma
MDA-MB-231 breast = tested on: MDA-MB-231 breast
RXF 393 renal = tested on: RXF 393 renal
SF-268 CNS = tested on: SF-268 CNS
SF-295 CNS = tested on: SF-295 CNS
SF-539 CNS = tested on: SF-539 CNS
UACC-257 melanoma = tested on: UACC-257 melanoma
M14 melanoma = tested on: M14 melanoma
HCT-15 colon = tested on: HCT-15 colon
HT29 colon = tested on: HT29 colon
SNB-75 CNS = tested on: SNB-75 CNS
SNB-19 CNS = tested on: SNB-19 CNS
U251 CNS = tested on: U251 CNS
PC-3 prostate = tested on: PC-3 prostate
SK-MEL-5 melanoma = tested on: SK-MEL-5 melanoma
UACC-62 melanoma = tested on: UACC-62 melanoma
LOX IMVI melanoma = tested on: LOX IMVI melanoma
SK-MEL-28 melanoma = tested on: SK-MEL-28 melanoma

Measured: growth

Cc1ccc(C(=O)c2ccc(CC(=O)NN3C(=O)c4ccccc4C3=O)n2C)cc1
inactive: DU-145 prostate 108% | K-562 leukemia 90.9% | MALME-3M melanoma 101% | MDA-MB-231 breast 93.9% | RXF 393 renal 102% | SF-268 CNS 95.8% | SF-295 CNS 98.6% | SF-539 CNS 97.3% | UACC-257 melanoma 100% | M14 melanoma 104% | HCT-15 colon 103% | HT29 colon 106% | SNB-75 CNS 62.9% | SNB-19 CNS 96.4% | U251 CNS 95.8% | PC-3 prostate 98.9% | SK-MEL-5 melanoma 99.8% | UACC-62 melanoma 94.2% | LOX IMVI melanoma 94.1% | SK-MEL-28 melanoma 103%

CC(C)N1C(=O)/C(=c2\sc3n(c2=O)C2C(NN=3)N(C)C(=O)N2C)c2ccccc21 (stereo not given)
active: SNB-75 CNS 4.34%
inactive: DU-145 prostate 84.3% | K-562 leukemia 27% | MALME-3M melanoma 53.2% | MDA-MB-231 breast 90.9% | RXF 393 renal 57.3% | SF-268 CNS 74.9% | SF-295 CNS 50.1% | SF-539 CNS 49.2% | UACC-257 melanoma 50% | M14 melanoma 44.9% | HCT-15 colon 37.8% | HT29 colon 31.3% | SNB-19 CNS 61.9% | U251 CNS 48.2% | PC-3 prostate 55% | SK-MEL-5 melanoma 48.8% | UACC-62 melanoma 33.4% | LOX IMVI melanoma 56.6% | SK-MEL-28 melanoma 64%

COc1cc(OC)c(/C=C/C(=O)c2c(O)cc(OC)c(C3CCN(C)CC3)c2OC)c(OC)c1
active: DU-145 prostate -36.2% | K-562 leukemia 9.67% | MALME-3M melanoma -92.2% | MDA-MB-231 breast -68.1% | RXF 393 renal -75.1% | SF-268 CNS -70.9% | SF-295 CNS -79.9% | SF-539 CNS -91.4% | UACC-257 melanoma -81.7% | M14 melanoma -92.7% | HCT-15 colon -58.1% | HT29 colon -73.4% | SNB-75 CNS -8.19% | SNB-19 CNS -55.9% | U251 CNS -85.6% | PC-3 prostate -16.1% | SK-MEL-5 melanoma -99% | UACC-62 melanoma -83.9% | LOX IMVI melanoma -93.3% | SK-MEL-28 melanoma -100%

CNC1=C([N+](=O)[O-])C(c2ccc(OC)cc2)C(C#N)=C(c2cccs2)O1 (stereo not given)
inactive: DU-145 prostate 113% | K-562 leukemia 105% | MALME-3M melanoma 98.6% | MDA-MB-231 breast 99.5% | RXF 393 renal 121% | SF-268 CNS 101% | SF-295 CNS 101% | SF-539 CNS 100% | UACC-257 melanoma 106% | M14 melanoma 103% | HCT-15 colon 108% | HT29 colon 118% | SNB-75 CNS 95.5% | SNB-19 CNS 105% | U251 CNS 101% | PC-3 prostate 101% | SK-MEL-5 melanoma 100% | UACC-62 melanoma 101% | LOX IMVI melanoma 95.3% | SK-MEL-28 melanoma 122%

CC(=O)OC(c1ccccc1)C1CCOC1=O (stereo not given)
inactive: DU-145 prostate 115% | K-562 leukemia 108% | MALME-3M melanoma 107% | MDA-MB-231 breast 103% | RXF 393 renal 101% | SF-268 CNS 110% | SF-295 CNS 94.6% | SF-539 CNS 101% | UACC-257 melanoma 102% | M14 melanoma 99.9% | HCT-15 colon 97.1% | HT29 colon 99.5% | SNB-75 CNS 79.2% | SNB-19 CNS 109% | U251 CNS 99.1% | PC-3 prostate 100% | SK-MEL-5 melanoma 102% | UACC-62 melanoma 87.2% | LOX IMVI melanoma 96.7% | SK-MEL-28 melanoma 113%

CN(C)S(=O)(=O)Oc1ccc(-c2sc3cc(OS(=O)(=O)N(C)C)ccc3c2C(=O)c2ccc(OCCN3CCCCC3)cc2)cc1
active: K-562 leukemia -8.94% | UACC-257 melanoma -17.5% | M14 melanoma 2.03% | HT29 colon 8.75%
inactive: DU-145 prostate 63.4% | MALME-3M melanoma 17.7% | MDA-MB-231 breast 77.5% | RXF 393 renal 26.8% | SF-268 CNS 42.1% | SF-295 CNS 48.6% | SF-539 CNS 52.2% | HCT-15 colon 34.2% | SNB-75 CNS 61.5% | SNB-19 CNS 58.2% | U251 CNS 18.6% | PC-3 prostate 53.6% | SK-MEL-5 melanoma 67.5% | UACC-62 melanoma 47.3% | LOX IMVI melanoma 32.7% | SK-MEL-28 melanoma 57.2%

NC(N)=NS(=O)(=O)c1ccc(NC2=C(I)C(=O)c3ncccc3C2=O)cc1
inactive: DU-145 prostate 105% | K-562 leukemia 94.2% | MALME-3M melanoma 103% | MDA-MB-231 breast 92.7% | RXF 393 renal 108% | SF-268 CNS 90.5% | SF-295 CNS 103% | SF-539 CNS 97.4% | UACC-257 melanoma 97.1% | M14 melanoma 111% | HCT-15 colon 103% | HT29 colon 106% | SNB-75 CNS 67.9% | SNB-19 CNS 98.7% | U251 CNS 110% | PC-3 prostate 92.1% | SK-MEL-5 melanoma 97.9% | UACC-62 melanoma 94.2% | LOX IMVI melanoma 95% | SK-MEL-28 melanoma 135%

Nc1ncnc2c1N=C(c1ccc3c(c1)OCO3)CC(c1cccc(Nc3ccnc4cc(C(F)(F)F)ccc34)c1)N2 (stereo not given)
inactive: DU-145 prostate 87.3% | K-562 leukemia 21% | MALME-3M melanoma 84.3% | MDA-MB-231 breast 88.4% | RXF 393 renal 80.5% | SF-268 CNS 83.6% | SF-295 CNS 87.6% | SF-539 CNS 98.9% | UACC-257 melanoma 74.9% | M14 melanoma 94.2% | HCT-15 colon 70.8% | HT29 colon 69.6% | SNB-75 CNS 76.9% | SNB-19 CNS 77.3% | U251 CNS 37.4% | PC-3 prostate 75.6% | SK-MEL-5 melanoma 84.6% | UACC-62 melanoma 87.1% | LOX IMVI melanoma 51.8% | SK-MEL-28 melanoma 101%

COc1cc(OC)cc(-c2ccc(-c3ccc(C(=N)N)o3)o2)c1
inactive: DU-145 prostate 60.2% | MALME-3M melanoma 71.3% | RXF 393 renal 58.2% | SF-268 CNS 62.6% | SF-295 CNS 86.3% | SF-539 CNS 73.1% | UACC-257 melanoma 45.4% | M14 melanoma 25.1% | SNB-75 CNS 87.6% | SNB-19 CNS 51.3% | PC-3 prostate 71.2% | SK-MEL-5 melanoma 76% | SK-MEL-28 melanoma 87.8%
active: K-562 leukemia 4.64% | MDA-MB-231 breast 0.981% | HCT-15 colon -6.9% | HT29 colon 8.19% | U251 CNS 8.25% | UACC-62 melanoma -3.63% | LOX IMVI melanoma -64.1%

CCOC(=O)c1cnc2c(N=Nc3ccc(OC)cc3)c(N)nn2c1N
inactive: DU-145 prostate 102% | K-562 leukemia 107% | MALME-3M melanoma 106% | MDA-MB-231 breast 101% | RXF 393 renal 113% | SF-268 CNS 94.2% | SF-295 CNS 102% | SF-539 CNS 110% | UACC-257 melanoma 103% | M14 melanoma 110% | HCT-15 colon 102% | HT29 colon 99.3% | SNB-75 CNS 106% | SNB-19 CNS 98.6% | U251 CNS 105% | PC-3 prostate 98.7% | SK-MEL-5 melanoma 96.2% | UACC-62 melanoma 97.3% | LOX IMVI melanoma 110% | SK-MEL-28 melanoma 114%

Cc1ccc(/C=C/C(=O)c2ccc(-n3cc(CN4CCN(c5cc6c(cc5F)c(=O)c(C(=O)O)cn6C5CC5)CC4)nn3)cc2)cc1
inactive: DU-145 prostate 96.3% | K-562 leukemia 86% | MALME-3M melanoma 96% | MDA-MB-231 breast 75.5% | RXF 393 renal 70.9% | SF-268 CNS 71.5% | SF-295 CNS 86.9% | SF-539 CNS 73.6% | UACC-257 melanoma 101% | M14 melanoma 87.4% | HCT-15 colon 97.6% | HT29 colon 98.9% | SNB-75 CNS 70.8% | SNB-19 CNS 86.4% | U251 CNS 73.1% | PC-3 prostate 89.6% | SK-MEL-5 melanoma 86.2% | UACC-62 melanoma 77.6% | LOX IMVI melanoma 56.9% | SK-MEL-28 melanoma 100%

Cc1ccc(N2C(=O)CCC2=O)cc1
inactive: DU-145 prostate 112% | K-562 leukemia 113% | MALME-3M melanoma 108% | MDA-MB-231 breast 93.7% | RXF 393 renal 121% | SF-268 CNS 103% | SF-295 CNS 99.7% | SF-539 CNS 101% | UACC-257 melanoma 109% | M14 melanoma 90.9% | HCT-15 colon 96.3% | HT29 colon 98.9% | SNB-75 CNS 103% | SNB-19 CNS 104% | U251 CNS 105% | PC-3 prostate 99.5% | SK-MEL-5 melanoma 100% | UACC-62 melanoma 98% | LOX IMVI melanoma 102% | SK-MEL-28 melanoma 105%

COc1cc(OC)c(C(=O)C(CN(C)C)CN(C)C)cc1OC
inactive: DU-145 prostate 87.3% | SF-268 CNS 99.1% | SF-295 CNS 101% | SF-539 CNS 67.7% | SNB-75 CNS 91.4% | SNB-19 CNS 102% | U251 CNS 101% | PC-3 prostate 94.5% | SK-MEL-5 melanoma 101% | UACC-62 melanoma 19.2% | SK-MEL-28 melanoma 21.8%
active: K-562 leukemia -42.3% | MALME-3M melanoma -87.8% | MDA-MB-231 breast -59.7% | RXF 393 renal -75% | UACC-257 melanoma 8.98% | M14 melanoma -31.6% | HCT-15 colon -52.4% | HT29 colon 2.66% | LOX IMVI melanoma -68.8%

O=C1/C=C/[C@@H](O)[C@@H]2C[C@@H](O)C[C@H]2/C=C/CCC[C@H](CCO)O1
inactive: DU-145 prostate 16.6% | K-562 leukemia 17.7% | SF-268 CNS 12.4% | SF-295 CNS 12.1% | SF-539 CNS 31.7% | UACC-257 melanoma 27% | M14 melanoma 12.3% | HCT-15 colon 10% | SNB-75 CNS 33.1% | SNB-19 CNS 31.4% | U251 CNS 20.7% | PC-3 prostate 19.6% | UACC-62 melanoma 25.3%
active: MALME-3M melanoma -11.4% | MDA-MB-231 breast -83.1% | RXF 393 renal -7.43% | HT29 colon -2.5% | SK-MEL-5 melanoma -94.6% | LOX IMVI melanoma -61.4% | SK-MEL-28 melanoma -3.47%

CC1(C)CC[C@]23CC[C@]4(C)[C@H](CC[C@@H]5[C@@]6(C)C/C(=C/c7ccncc7)C(=O)C(C)(C)[C@@H]6CC[C@]54C)[C@H]2[C@H]1OC3
inactive: DU-145 prostate 82.1% | K-562 leukemia 69.9% | MALME-3M melanoma 87.9% | MDA-MB-231 breast 65.5% | RXF 393 renal 88.4% | SF-268 CNS 78.1% | SF-295 CNS 90.9% | SF-539 CNS 58.7% | UACC-257 melanoma 85.5% | M14 melanoma 96.6% | HCT-15 colon 73.4% | HT29 colon 43.9% | SNB-75 CNS 61.4% | SNB-19 CNS 83.4% | U251 CNS 70% | PC-3 prostate 51% | SK-MEL-5 melanoma 78.8% | UACC-62 melanoma 90.5% | LOX IMVI melanoma 73.1% | SK-MEL-28 melanoma 76%
